Assay results taken from paper PMC4336329 (PLoS ONE, 2015).
In all, about 310,000 compounds went through this assay and about 14,000 (4.5%) showed an effect of 50% or more. The effect is printed as a negative number. The sample holds strong results, similar compounds and a random draw of the others, so the mix is not that of the screen.

Target: human ether-à-go-go-related gene (hERG) potassium channel (human, UniProt Q12809)
Test: primary screen, population patch clamp on CHO cells stably expressing hERG; higher = less effect of the substance
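Also: peak tail current of the secondary pulse compared with the same well before compound.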

human ether-à-go-go-related gene (hERG) potassium channel, sequence (Q12809 whole entry, looked up): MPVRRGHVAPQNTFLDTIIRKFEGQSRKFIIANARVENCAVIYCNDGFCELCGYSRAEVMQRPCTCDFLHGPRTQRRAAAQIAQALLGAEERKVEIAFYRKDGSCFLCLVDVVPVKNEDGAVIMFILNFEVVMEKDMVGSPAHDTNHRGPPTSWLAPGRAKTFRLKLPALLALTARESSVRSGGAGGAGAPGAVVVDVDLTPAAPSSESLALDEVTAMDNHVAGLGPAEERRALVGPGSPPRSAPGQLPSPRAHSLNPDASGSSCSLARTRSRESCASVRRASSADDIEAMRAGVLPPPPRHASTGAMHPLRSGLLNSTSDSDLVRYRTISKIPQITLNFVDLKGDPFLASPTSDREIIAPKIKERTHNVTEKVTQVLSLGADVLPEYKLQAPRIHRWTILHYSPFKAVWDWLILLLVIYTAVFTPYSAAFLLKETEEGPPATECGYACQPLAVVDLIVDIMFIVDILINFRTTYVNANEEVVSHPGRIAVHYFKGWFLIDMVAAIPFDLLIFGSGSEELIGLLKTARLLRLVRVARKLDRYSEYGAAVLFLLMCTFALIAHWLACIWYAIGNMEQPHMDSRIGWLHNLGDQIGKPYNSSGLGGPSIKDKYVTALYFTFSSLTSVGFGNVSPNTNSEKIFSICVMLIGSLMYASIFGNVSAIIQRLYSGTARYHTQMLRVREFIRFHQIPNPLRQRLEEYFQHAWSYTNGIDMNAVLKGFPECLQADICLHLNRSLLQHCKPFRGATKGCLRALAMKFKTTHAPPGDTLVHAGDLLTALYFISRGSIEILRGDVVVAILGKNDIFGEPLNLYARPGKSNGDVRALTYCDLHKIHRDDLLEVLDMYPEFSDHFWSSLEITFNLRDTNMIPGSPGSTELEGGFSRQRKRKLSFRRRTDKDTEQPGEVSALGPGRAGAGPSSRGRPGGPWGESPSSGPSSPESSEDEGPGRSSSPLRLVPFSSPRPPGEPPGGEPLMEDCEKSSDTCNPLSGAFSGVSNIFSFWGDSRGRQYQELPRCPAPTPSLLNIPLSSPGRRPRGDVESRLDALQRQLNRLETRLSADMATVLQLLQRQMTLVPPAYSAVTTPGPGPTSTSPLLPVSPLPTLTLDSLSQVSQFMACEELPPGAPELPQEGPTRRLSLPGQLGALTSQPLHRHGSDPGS

SMILES | hERG current change (%, negative = inhibition) at 10uM [%]
CCC(C)NCC(=O)Nc1ccc([N+](=O)[O-])cc1C(=O)Nc1ccccc1F (centres unmarked) | -34.7
CCOC(=O)c1cnc2cc(C)ccn2c1=O | -7.41
COCC(=O)Nc1sc2c(c1C(=O)OC)CCCC2 | -11.7
O=C(c1ccccc1)N1CCC2(CC1)NCCc1[nH]cnc12 | 26.6
CCOC(=O)N1CCN(c2c(N3CCc4ccccc4C3)c(=O)c2=O)CC1 | -34.8
Nc1c(-c2cccc(Cl)c2)cnn1-c1ccccc1 | -60.3
COc1ccc(S(N)(=O)=O)cc1C(=O)NCCCN1CCN(c2ccc(C)cc2)CC1 | -50.7
CCOC(=O)CSc1ncc(-c2ccccc2)nn1 | -6.58
O=C(c1ccc(Cn2c(=S)[nH]c3ccccc3c2=O)cc1)N1CCN(c2ccccn2)CC1 | 8.99
COc1ccc(C(=O)c2coc3ccc(OC(C)=O)cc23)cc1 | 24.9
Cl.OCCN1CCN(CC(O)COCC2COc3ccccc3O2)CC1 (centres unmarked) | 33.4
CCCCN(C(=O)C1CCC1)c1c(N)n(CC(C)C)c(=O)[nH]c1=O | 1.74
COc1cc(C(=O)N2CCN(c3ccccc3F)CC2)ccc1OCC(=O)N1CCOCC1 | -60.9
Cc1cccc(N2CCN(CC(O)COc3ccccc3Cl)CC2)c1 (centres unmarked) | -56
O=S(=O)(Nc1cc(S(=O)(=O)N2CCOCC2)ccc1N1CCCC1)c1cccs1 | -4.49
CC(C)NS(=O)(=O)c1ccc(NC(=O)NC2CCCCC2)cc1 | 1.79
Cc1ccc(-n2cc(CNCC3CC(=O)N(C4CC4)C3)c(-c3cccc(C)c3)n2)cc1 (centres unmarked) | -71.9
CCCc1cc(NCCCCO)n2c(nc3ccccc32)c1C#N | -53.1
CC/C(=C\c1oc2cc3ccccc3cc2[n+]1CC)Nc1ccccc1.[I-] | -78.1
O=C(c1ccsc1)N1CCCC(N2CCN(c3cccc(Cl)c3)CC2)C1 (centres unmarked) | -47.1
Cn1c(SCC(=O)N/N=C/C=C\c2ccccc2[N+](=O)[O-])nc2ccccc21 | 10.4
Cc1ccc(C(=O)NNC(=O)CSc2nnc(-c3ccncc3)n2-c2ccc(C)cc2)cc1 | -51.4
O=S(=O)(Nc1cccc(-c2ccc(N3CCOCC3)nn2)c1)c1cc(Cl)ccc1Cl | -26.8
Cn1c(SCC(=O)Nc2ccc3nc(SCC(=O)NC4CC4)sc3c2)nnc1-c1ccccc1 | -5.5

SMILES | hERG current change (%, negative = inhibition) at 10uM [%]
O=C(NC(=S)Nc1ccccc1C(=O)O)c1ccc(-c2ccc(Br)cc2)o1 | 28.3
CCCn1c(SCC(=O)/C(C#N)=C(\C)N)n[nH]c1=O | 7.25
CCN(CC)c1ccc(/C=N/O)cc1 | 18.3
CCNCCC(=O)N1c2ccccc2Sc2ccc(NC(=O)OCC)cc21.Cl | -29.6
CCOC(=O)C1CCCN(C2=NC(=O)/C(=C/c3ccc(OC)c(OC)c3)S2)C1 (centres unmarked) | -22.8
Fc1ccc(C(CCNCc2cccs2)c2ccco2)cc1 (centres unmarked) | -66.8
O=C(Nc1cccc(F)c1)N1CC=C(c2ccc(Cl)cc2)CC1 | -13.8
CCOc1ccc(CN(C)CC(=O)NNC(=O)c2ccc(Cl)cc2)cc1OC | -60.3
OCCC1CN(Cc2ccc3cccc(F)c3n2)CCN1Cc1ccccc1 (centres unmarked) | -15.6
CC(=O)c1ccc(OCC(O)CN2CCN(CCN3C(=O)c4cccc5cccc(c45)C3=O)CC2)cc1.Cl (centres unmarked) | -34.1
COC(=O)c1[nH]c(C)c(/C(O)=C2\C(=O)C(=O)N(CCN(C)C)C2c2cccs2)c1C (centres unmarked) | 16.9
COc1ccc(CN2CCN(C(C)C)C(CCO)C2)cc1Cn1cccn1 (centres unmarked) | 8.43
COc1ccc2oc(C(=O)CCC(=O)O)c(N)c2c1 | 4.93
CCOc1ccc(C(CC(=O)O)NC(=O)C23CC4CC(CC(C4)C2)C3)cc1OC (centres unmarked) | 30.2
COc1ccccc1C1CCN(Cc2cccc3ccccc23)CC1 | -13.9
Cc1cc2c(cc1S(=O)(=O)NCCc1ccc(Cl)cc1)OCC(=O)N2 | -21.3
Cc1c(/C=N/NC(=O)CNc2ccccc2)c2ccccn2c1C(=O)c1ccncc1 | 0.0344
CCOC(=O)CSCC(=O)N1CCC(Cc2ccccc2)CC1 | 3.24
CC(C)Oc1ccc(C(CC(=O)O)c2ccc(F)cc2)cc1 (centres unmarked) | 6.58
Cc1cccn2c(=O)c3cc(C(=O)NCC4CCCO4)c(=N)n(C4CCCCC4)c3nc12 (centres unmarked) | -77.3
O=C(Nc1ccc(N2CCOCC2)cc1)c1ccc(-c2ccccc2[N+](=O)[O-])o1 | 15.9
O=C(Nc1ccccc1)/C(=C\c1ccc(F)cc1)NC(=O)c1ccco1 | 3.87
COc1ccc(CC(=O)NC(C)c2nnc(SCCOc3ccc(OC)cc3)n2C)cc1 (centres unmarked) | -11.2
